NPC1 prom act – activates the NPC1 promoter; Huh7 NPC1 promoter luciferase reporter, 24 h; Potency, µM (highest dose often 9.22 µM), for the others: top-dose activation, actives largely listed as activators; hit rate 2.4% among 320,000; AID 485313; further: % of control where 0% means no effect; nearly all actives have a fitted effect of over 60% in size
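Compounds in DMSO were transferred onto Huh7 NPC1-luciferase reporter cells pre-incubated 2 h; after 24 h at 37 °C, Amplite reagent was dispensed and luminescence recorded 10 min later.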
Rab9 promoter act – activates the Rab9 promoter. AID 485297. hit rate 2.8% among 320,000. Potency, µM (highest dose often 9.22 µM), inactives show at the top dose activation, negative = inhibition, most hits filed as activators. Huh7 Rab9 promoter-luciferase reporter, luminescence, 24 h; further: % of control where 0% means no effect; nearly all actives have a fitted effect of over 60% in size
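Cells were plated at 1500 per well in reduced-serum medium with 10% FBS and left 2 h. Compound in DMSO was then added for 24 h at 37 °C. Reporter signal was read by luminescence after 10 min with luciferase detection reagent.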
SMN2 splice enh – SMN2 splice variant enhancement; HEK293 SMN2-luciferase splicing reporter, luminescence, 30-36 h; hit rate 2.8% among 210,000; Potency, µM (titrated, usually from 46.1 µM), inactives show at the highest dose activity change, positive = activation, most hits filed as activators; further: % of control where 0% means no effect; nearly all actives have a fitted effect of over 55% in size
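HEK293 cells carry an SMN2 […]–luciferase reporter in which exon 7 inclusion puts luciferase in frame. Cells were plated 10-12 h before compound addition, then incubated 30-36 h at 37C. ONE-Glo luminescence was read; sodium butyrate at 4.5 mM final served as control.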
ELG1 genotox – induces genotoxicity in HEK293T cells with luciferase-tagged ELG1. HEK293T ELG1-luciferase reporter, luminescence, 16 h. Potency, µM (highest dose often 46 µM), for inactives: at the highest dose activity change, positive = activation, most hits filed as activators. hit rate 1.3% among 330,000. AID 504466; further: % of control where 0% means no effect; nearly all actives have a fitted effect of over 60% in size
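Luminescence read-out: rising ELG1-luciferase signal, reflecting elevated ELG1 protein under genetic stress, flags genotoxic compounds. Cells were treated for 16 hr at 37 °C before ONE-Glo detection.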
FLuc counter – firefly luciferase modulation, counter-screen for miR-21 project; P08659; purified FLuc, Km substrates, luminescence inhibition; Potency, µM (series often up to 57.5 µM), without a hit: at the top dose activity change, negative = inhibition, actives largely listed as inhibitors; hit rate 6.9% among 360,000; AID 588342;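 further: plate controls were vehicle for no effect and reference inhibitor for full effect; nearly all actives have a fitted effect of over 55% in size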
Target sequence (P08659 whole entry, looked up): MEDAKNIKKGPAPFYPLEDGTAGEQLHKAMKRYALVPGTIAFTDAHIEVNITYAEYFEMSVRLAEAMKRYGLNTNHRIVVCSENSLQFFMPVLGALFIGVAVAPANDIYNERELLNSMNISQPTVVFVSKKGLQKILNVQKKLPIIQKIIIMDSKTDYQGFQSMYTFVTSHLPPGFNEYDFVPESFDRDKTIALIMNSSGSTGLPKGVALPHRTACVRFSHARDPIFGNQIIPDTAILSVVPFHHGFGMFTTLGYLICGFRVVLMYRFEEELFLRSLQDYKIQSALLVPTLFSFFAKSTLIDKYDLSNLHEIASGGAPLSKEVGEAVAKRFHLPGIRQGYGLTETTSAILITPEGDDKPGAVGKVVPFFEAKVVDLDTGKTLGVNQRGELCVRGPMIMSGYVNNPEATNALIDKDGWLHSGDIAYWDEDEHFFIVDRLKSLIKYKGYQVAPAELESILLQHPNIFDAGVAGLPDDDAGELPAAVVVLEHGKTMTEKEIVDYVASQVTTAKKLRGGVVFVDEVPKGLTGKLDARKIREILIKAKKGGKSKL
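Purified P. pyralis luciferase, 10 nM final, with Km-level 10 uM D-luciferin and 10 uM ATP in 50 mM Tris acetate pH 7.5, 10 mM Mg acetate, 0.01% Tween-20, 0.05% BSA; 6-point qHTS titration about 60 µM downward; luminescence read.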
ELG1 DNA repair – inhibitors of ELG1-dependent DNA repair in HEK293T cells; AID 504467; Potency, µM (series often up to 46.1 µM), inactives show at the top dose activity change, negative = inhibition, most hits filed as inhibitors; hit rate 2.3% among 330,000; HEK293T ELG1-luciferase reporter, luminescence, 16 h; DNA damage induced by 5-fluorouridine; further: on the % scale 0 is the no-effect control and ±100 the full control effect; nearly all actives have a fitted effect of over 55% in size
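5-Fluorouridine DNA damage + compound/DMSO, 2,000 cells/well, 16 h, 37 °C/5% CO2. ONE-Glo, 30 min RT, luminescence. Readout = decrease in reporter signal.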
Starred values were filed as active, the others as inactive; ? = inconclusive; / = no result given; ! = a repeat was not active. In the library only some 9.2% were active in any assay of this set; here they are far more common. The call rests on the fitted dose curve; in most records, active means well fitted curve in the direction sought with a large enough effect; inconclusive means small, poorly fitted or top-dose-only effect, or another doubt; inactive means no such curve, though single readings can be large; an effect the other way counts as inactive or inconclusive. Potency means the concentration at half of the fitted maximal effect.

SMILES	NPC1 prom act	Rab9 promoter act	SMN2 splice enh	ELG1 genotox	FLuc counter	ELG1 DNA repair
CC(C)(C)NC(=O)C[C@H]1C[C@H](C(=O)N2CCCCC2)[C@@]2(C)c3[nH]c4ccc(Cl)cc4c3CCN2C1=O	/	/	/	-2%	/	?
CCOC(=O)c1sc(NC(=O)CSc2nc3cccnc3n2C)nc1C	1%	3%	/	-7%	-1%	?
O=C1c2ccccc2NC(c2cnc3ccccc3n2)N1O (stereo not drawn)	1.3µM*	0.89µM*	11µM*	?	2.4µM*	?
O=c1c2c(nc3cc(-c4ccccc4)[nH]n13)CCS2	4µM*	2.8µM*	?	?	9.5µM*	?
O=C(O)CCC(=O)NNc1ccccc1[N+](=O)[O-]	0%	11%	9%	-1%	0%	23%
Cc1ccc(-c2nnc(N3CCCCCC3)c3ccccc23)cc1	15%	9%	/	1%	19µM*	-3%
COc1cc2ccccc2cc1C(=O)Nc1ccc(Cl)cn1	2µM*	1.4µM*	/	?	?	?
NNC(=O)c1ccc2nc(-c3ccc(Br)cc3)cn2c1	0.4µM*	0.5µM*	11µM*	?	9.5µM*	?
CCOc1ccccc1N(CC(=O)NC1CCCCC1)S(=O)(=O)c1ccc(C)cc1	-3%	1%	/	-13%	0%	?
COc1ccc(N2CC(C)Cn3c2nc2c3c(=O)n(Cc3ccc(F)cc3)c(=O)n2C)c(OC)c1 (stereo not drawn)	-6%	-7%	-11%	-8%	1%	16µM*
COc1ccc(OC)c2c(N3CCN(C)CC3)cc(C(F)(F)F)nc12	5%	3%	-6%	1%	4%	10%
Cc1ccc(NC(=O)CCc2c(C)nc3c(-c4ccccc4)c(C)nn3c2C)c(C)c1	/	/	-11%	/	3%	/
CC(=O)c1cccc(NC(=O)N2CCCC2C(=O)Nc2ccc3c(c2)OCO3)c1 (stereo not drawn)	1%	0%	-15%	-1%	3%	1%
COc1ccc(C(=O)Nc2cccc(-c3cn4ccsc4n3)c2)cc1OC	/	/	/	/	3.4µM*	/
Cc1ccc(C(=O)Nc2cc3ccccc3oc2=O)cc1	0.71µM*	?	/	?	0.076µM*	?
CCCN=Cc1sc2ccc(OCC)cc2c1O	?	3.2µM*	3%	23µM*	12µM*	?
O=C(N/N=C/c1ccccn1)c1cc(-c2cccc3ccccc23)n[nH]1	7%	3%	23%	-4%	?	-26%
O=[N+]([O-])c1cccc(-c2cc3ccccc3[nH]2)c1	?	27%	/	?	-12%	?
Cc1ccccc1NC(=O)c1ccc(-c2ccc(Cl)cc2Cl)o1	9%	19%	0%	7%	8.5µM*	-1%
CCOc1ccc(Nc2nc(-c3sc(N)nc3C)cs2)cc1	?	26%	/	10%	15µM*	4%
N#C/C(=C\c1ccc(N2CCOCC2)cc1)c1ccccc1	2.8µM*	1µM*	3.2µM*	4.1µM*	?	?
O=C(Nc1cccc(S(=O)(=O)N2CCCCCC2)c1)c1ccc(Cl)nc1	/	/	/	-10%	/	21µM*
COc1cc(-c2ccccc2)nc2ccccc12	-2%	7%	-43%	-3%	-13%	-24%
O=C(N/N=C/c1cccs1)c1cc(-c2cccc3ccccc23)n[nH]1	1%	26%	?	15%	19µM*	-2%
CCS(=O)(=O)C(C)(CCl)C(=O)Nc1ccc(C(=O)OC)cc1 (stereo not drawn)	10%	-3%	/	-2%	0%	?
SMILES	NPC1 prom act	Rab9 promoter act	SMN2 splice enh	ELG1 genotox	FLuc counter	ELG1 DNA repair
CN(CC(=O)NC(=O)NC1CCCCC1)Cc1ccccc1	11%	13%	/	1%	-12%	?
O=C(Oc1ccc(N2C(=O)CCC2=O)cc1)c1ccccc1Cl	-5%	0%	0%	-5%	24µM*	-8%
COC(=O)c1cccc(NC(=O)Nc2ccc(Cl)c(Cl)c2)c1	?	3.5µM*	-27%	1%	15µM*	?
O=c1[nH]c2ccccc2nc1/C=C/c1ccc(F)cc1	3.2µM*	4µM*	/	21%	2.4µM*	?
O=C(Nc1ccc(Cl)cn1)C1CCN(c2ncnc3c2nc2n3CCCCC2)CC1	-12%	-24%	/	3%	-3%	2.1µM*
CCCNC(=O)c1noc2c1CCc1cc(OC)ccc1-2	1.4µM*	2µM*	11µM*	?	4.3µM*	?
C=CCNC(=O)CSc1n[nH]c(-c2cc(Cl)ccc2OC)n1	-3%	2%	7%	-2%	0%	0%
COc1cc(-c2cc(C(=O)Nc3ccc(N4CCOCC4)cc3)c3ccccc3n2)cc(OC)c1OC	-1%	-2%	/	-17%	?	8.2µM*
O=C(Nc1cccc2nsnc12)c1cccs1	?	3.2µM*!	71%	?	13µM*!	?
CCCSCCCNC(=O)c1ccc(C)c(NC(=O)c2nsc3ccccc23)c1	/	/	/	/	-14%	/
Cc1cc(C(=O)N/N=C/c2ccc(C)s2)n[nH]1	4µM*	3.2µM*	/	?	?	?
CCOC(=O)N1CCN(C(=S)NC(=O)c2ccc(F)c(F)c2)CC1	-2%	-4%	/	-6%	4%	2%
COCCn1c(SCC(=O)Nc2cccc(C)n2)nnc1-c1ccco1	-2%	-2%	-7%	0%	-4%	6%
O=C(Nc1ccc(CN2CCOCC2)cc1)c1ccccc1F	3.2µM*	?	11µM*	?	?	?
Cc1cc(C(=O)CSc2nc(N)cc(N)n2)c(C)n1-c1cccc(C(F)(F)F)c1	-1%	-5%	-30%	-1%	1%	-11%
COc1ccc(OC)c(NC(=O)c2nc(S(=O)(=O)Cc3ccc(F)cc3)ncc2Cl)c1	/	/	-24%	/	-11%	/
CC(C)(C)OC(=O)N1CCC(c2c(C(=O)N3CCN(c4ccccn4)CC3)cnn2-c2ccccc2Cl)CC1	/	/	/	/	-2%	/
COc1ccc(S(=O)(=O)N2CCCOC2CNC(=O)C(=O)NCCCN2CCOCC2)cc1C (stereo not drawn)	4%	2%	/	1%	0%	15%
COc1ccc(Cl)cc1-c1nc(SCC(N)=O)n[nH]1	0%	-1%	/	-2%	1%	1%
CCOC(=O)c1sc2ncn(CC(=O)Nc3cc(C)cc(C)c3)c(=O)c2c1C	/	/	-2%	/	2%	/
CCN(CC)c1ccc(C=C2C(=O)OC(c3ccccc3)OC2=O)cc1 (stereo not drawn)	-2%	-1%	-3%	-9%	12µM*	?
Cc1ccc(NC(=O)C2CCCN(S(=O)(=O)c3ccc4[nH]c(=O)ccc4c3)C2)c(C)c1 (stereo not drawn)	-2%	4%	/	0%	-2%	-2%
CC(=O)c1ccc(-c2ccc(/C=C(/Sc3n[nH]c(C)n3)C(=O)O)o2)cc1	-3%	2%	/	1%	6µM*	-1%
O=C(Nc1ccccn1)c1cc2ccccc2cc1O	3.5µM*	4µM*	/	2.3µM*	2.4µM*	?
